Holding throughout (assay type): functional
For experiment [1], the target named is Solute carrier family 2, facilitated glucose transporter member 1 (Homo sapiens) (UniProt P11166). Description: ST_JUDE_LEISH: Cytotoxicity at 2uM final concentration against transgenic Leishmania Mexicana promastigotes LmGLUT1 that are glucose transport deficient and complemented with the human glucose transporter GLUT1. Activity is measured by DNA content using SYBR green in vitro.

Experiment [2] deals with Hexose transporter 1 (Plasmodium falciparum) (UniProt O97467). Description: ST_JUDE_LEISH: Cytotoxicity at 2uM final concentration against transgenic Leishmania Mexicana promastigotes LmPfHT that are glucose transport deficient and complemented with the Plasmodium falciparum hexose transporter. Activity is measured by DNA content using SYBR green in vitro.
Experiment [3] has as its target Glucose transporter (Leishmania mexicana) (UniProt O61059). Put plainly: ST_JUDE_LEISH: Cytotoxicity at 2uM final concentration against transgenic Leishmania Mexicana promastigotes LmGT2 that are glucose transport deficient and complemented with the L. Mexicana glucose transporter 2. Activity is measured by DNA content using SYBR green in vitro.

This passage reports inhibition results from ChEMBL document CHEMBL3433997, “St. Jude Leishmania screening dataset” (2016).

Sequence of Solute carrier family 2, facilitated glucose transporter member 1 (Homo sapiens) (P11166 whole entry): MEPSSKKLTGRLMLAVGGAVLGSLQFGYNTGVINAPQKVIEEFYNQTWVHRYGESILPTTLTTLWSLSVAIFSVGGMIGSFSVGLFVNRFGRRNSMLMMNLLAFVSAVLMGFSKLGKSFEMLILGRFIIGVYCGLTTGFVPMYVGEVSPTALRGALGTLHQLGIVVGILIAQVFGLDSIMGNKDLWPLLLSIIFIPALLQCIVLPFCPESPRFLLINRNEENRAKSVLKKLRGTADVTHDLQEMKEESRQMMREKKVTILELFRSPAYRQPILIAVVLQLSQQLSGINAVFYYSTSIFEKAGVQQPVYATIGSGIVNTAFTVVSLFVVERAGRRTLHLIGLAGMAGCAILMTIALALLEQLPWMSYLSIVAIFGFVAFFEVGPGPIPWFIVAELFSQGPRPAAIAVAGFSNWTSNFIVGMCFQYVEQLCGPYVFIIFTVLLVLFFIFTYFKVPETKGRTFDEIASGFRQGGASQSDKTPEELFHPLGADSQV

In the case of `O=C(C=Cc1ccc(Cl)c(Cl)c1)NCCCCCN1CCCC(CCCNS(=O)(=O)c2ccc(Br)cc2)C1` (stereo not drawn), the inhibition in experiment [1] was determined as 5.1%; in experiment [2], 3.96%; in experiment [3] it was 2.95%.

For `CC(C)c1ccc(CN2CCC(NC(=O)c3ccc(-c4cccc(F)c4)s3)CC2)cc1`, the inhibition in experiment [1] is 1.18%; in experiment [2] it was -0.01%; in experiment [3], -0.6%.

For the molecule `CC(C)NCc1cccc(-c2ccc(NC(=O)c3ccc(F)cc3)cc2)c1`, the values for the inhibition in experiment [1], in experiment [2] and in experiment [3] were 3.19%, 3.2% and -0.76%, respectively.

As for `Cc1cc(NCCCOc2ccc(Cl)cc2)nc(NCc2ccccc2)n1`, the values for the inhibition in experiment [1], in experiment [2] and in experiment [3] were 18.8%, 11.1% and 7.19%, respectively.

Turning to `Cc1cc(C(=O)NCc2ccc(-c3c(C)noc3C)cc2)n(-c2ccc(Cl)cc2)n1`, the inhibition in experiment [1] was determined as 8.7%; in experiment [2], 7.89%; in experiment [3], 2.6%.

`N#Cc1ccc(-c2ccc(C(=O)NCCCCN3CCC(c4ccc5c(c4OCc4ccncc4)CCCC5)CC3)cc2)cc1`: the inhibition in experiment [1] came to 0.21%; in experiment [2], 3.1%; in experiment [3], 1.26%.

For `Cc1cc(Cl)c(S(=O)(=O)NC2CCCC2)cc1OCC(=O)NC1CCCCC1`, the figures for the inhibition in experiment [1], in experiment [2] and in experiment [3] were 3.49%, 2.41% and 3.8%, respectively.

In the case of `O=C(NC1CC1)c1ccc(N2CCC(Cc3ccccc3)CC2)c([N+](=O)[O-])c1`, the inhibition in experiment [1] was found to be 0.6%; in experiment [2], 0.86%; in experiment [3] it was 3.45%.

In the case of `CC1(C)NC(N)=NC(=N)N1OCC1CCCCC1`, the inhibition in experiment [1] is -0.1%; in experiment [2], 1.24%; in experiment [3] it was 0.75%.

In the case of `CC(=O)NCCNc1nccc(N2CCc3ncnc(Nc4ccc(OCc5ccccn5)c(Cl)c4)c3C2)n1`, the results for the inhibition in experiment [1], in experiment [2] and in experiment [3] were 0.91%, 1.71% and 1.9%, respectively.

As for `Cc1cccc2nc(-c3ccc(-c4cccc(NC(=O)Nc5ccsc5)c4)s3)[nH]c12`, the inhibition in experiment [1] came out at 0.98%; in experiment [2] it was 2.82%; in experiment [3], 1.03%.

Regarding `CN(CCN(C)C(=O)NCc1ccccc1)C(=O)NCc1ccccc1`, the inhibition is 3.05% in experiment [1], 3.69% in experiment [2] and 3.75% in experiment [3].

For `CNc1ccc(CNCc2ccc(-c3ccc(-c4nc5cc(C(F)(F)F)ccc5[nH]4)cc3)cc2)cc1`, the inhibition was 0.54% in experiment [1], -1.86% in experiment [2] and 9.71% in experiment [3].

With `CC(C)[C@H](NC(=O)c1ccc(O)c(-c2cccc(C(F)(F)F)c2)c1)C(=O)NCCN1CCCCC1`, the inhibition in experiment [1] is -0.28%; in experiment [2] it was -0.52%; in experiment [3], 0.62%.

As for `Cc1cccc(CN2CCCN(Cc3ccc(C(=O)Nc4ccc(Cl)cc4)cc3)CC2)c1`, the inhibition in experiment [1] worked out at 11.2%; in experiment [2], 11.3%; in experiment [3] it was 7.83%.

On to `CN(C)CCOc1ccnc2ccc(NC(=O)Cc3ccc(-c4ccncc4)c4ccccc34)cc12`, for which the inhibition in experiment [1] is 1.07%; in experiment [2], -0.32%; in experiment [3] it was 7.74%.

Turning to `CCCOc1cccc(C(=O)N[C@@H](Cc2ccccc2)[C@H](O)CNCc2cccc(OC)c2)c1`, the results for the inhibition in experiment [1], in experiment [2] and in experiment [3] were 0.22%, 0.92% and -3.25%, respectively.

On to `COc1ccc(-c2ccc(NC(=O)c3ccc(C#N)cc3)cc2)cc1CN1CCC(O)CC1`, for which the figures for the inhibition in experiment [1], in experiment [2] and in experiment [3] were -0.1%, -0.59% and -0.53%, respectively.

In the case of `O=C(NCCCN1CCCCC1)c1cccc(Nc2nccc(Nc3ccc(Oc4ccccc4)cc3)n2)c1`, the inhibition in experiment [1] was -2.69%; in experiment [2], -2.52%; in experiment [3], -2.53%.

On to `CN(C)Cc1ccc(-c2ccc3c(Nc4ccc(Cl)cc4F)ccnc3c2)o1`, for which the inhibition is -1.45% in experiment [1], -1.56% in experiment [2] and 5.24% in experiment [3].

`COc1ccc2nc3cc(Cl)ccc3c(Nc3ccc(O)c(CNC(C)C)c3)c2c1`: the inhibition came to 0.29% in experiment [1], 0.43% in experiment [2] and 2.23% in experiment [3].

Take `O=C(Nc1ccccc1)N(Cc1ccccc1-c1cccc(CNC2CCCC2)c1)C1CCN(Cc2ccccc2)CC1`: the inhibition is 0.15% in experiment [1], 1.64% in experiment [2] and 4.91% in experiment [3].

On to `O=C(Nc1ccccc1)c1nn(CCCN2CCC(N3CCCC3)CC2)cc1-c1ccc(Cl)c(Cl)c1`, for which the inhibition in experiment [1] amounted to 2.06%; in experiment [2], 0.39%; in experiment [3], 0.89%.

On to `CN(c1ccc(C(=O)N[C@@H](CCC(=O)O)C(=O)O)cc1)S(=O)(=O)c1ccc2nc(N)[nH]c(=O)c2c1`, for which the inhibition in experiment [1] was 2.98%; in experiment [2] it was -0.77%; in experiment [3], 0.27%.

For `CC(=O)C1=NN(c2ccc(C)cc2)C(c2cccs2)N1c1ccccc1` (stereo not drawn), the inhibition in experiment [1] came out at 2.5%; in experiment [2], 2.74%; in experiment [3], 2.11%.

In the case of `CN(c1ccc2c(c1)nc(NCc1ccc(F)cc1)n2C)c1ccnc(Nc2ccc(CS(C)(=O)=O)cc2)n1`, the inhibition in experiment [1] was -0.61%; in experiment [2], -0.52%; in experiment [3], -1.02%.

With `CC(=O)Nc1ccc2[nH]cc(C3CCN(CC4CCC(NC(=O)/C=C/c5ccccc5Cl)CC4)CC3)c2n1` (stereo not drawn), the inhibition worked out at 6.86% in experiment [1], 5.52% in experiment [2] and 6.59% in experiment [3].

Regarding `CCC(=O)Nc1cc(=O)[nH]c2nc(-c3ccc(Cl)cc3)nn12`, the inhibition is -1.32% in experiment [1], -2.09% in experiment [2] and -2.81% in experiment [3].

`CNCCNCc1cccc(-c2ccc(-c3nc4cccc(C)c4[nH]3)s2)c1`: the figures for the inhibition in experiment [1], in experiment [2] and in experiment [3] were -0.6%, 0.01% and -0.03%, respectively.

With `CN1CCN(c2ccnc3ccc(NC(=O)Nc4ccc(-c5ccncc5)c(C#N)c4)cc23)CC1`, the values for the inhibition in experiment [1], in experiment [2] and in experiment [3] were -0.68%, -2.42% and -2.77%, respectively.

In the case of `CS(=O)(=O)Nc1cccc(-c2cnc3[nH]cc(-c4ccc(CCC(=O)O)cc4)c3c2)c1`, the inhibition in experiment [1] is 2.69%; in experiment [2], 1.66%; in experiment [3], 4.76%.

For `CN(Cc1cc(C(F)(F)F)cc(C(F)(F)F)c1)C(=O)C1CNCC1c1ccc(F)cc1` (stereo not drawn), the values for the inhibition in experiment [1], in experiment [2] and in experiment [3] were 6.61%, 5.75% and 3.05%, respectively.

Turning to `COc1ccc(C(=C(C)CC(C)C(=O)O)c2ccccc2)cc1` (stereo not drawn), the inhibition in experiment [1] is -0.12%; in experiment [2], -0.23%; in experiment [3], 0.28%.

Turning to `Cn1nc(-c2ccc(S(=O)(=O)N3CCC(CCN4CCC(c5c[nH]c6ccccc56)CC4)CC3)s2)cc1C(F)(F)F`, the inhibition is 1.21% in experiment [1], 6.6% in experiment [2] and 2.13% in experiment [3].

Regarding `O=C(NCCCN1CCCC1=O)NCc1ccccc1`, the inhibition in experiment [1] is 0.3%; in experiment [2], -0.23%; in experiment [3] it was -0.11%.

For the molecule `O=C(Nc1ccc2[nH]c(-c3ccc4nc(NC(=O)C5CCCCC5)sc4c3)nc2c1)C1CCCCC1`, the inhibition was 0.5% in experiment [1], -0.34% in experiment [2] and -1.71% in experiment [3].
